Experiment [1] deals with 5'-AMP-activated protein kinase catalytic subunit alpha-2 (Homo sapiens) (UniProt P54646). Conditions: at 1 µM.
Experiment [2] addresses T1, NUAK family SNF1-like kinase 1 (Homo sapiens) (UniProt O60285).
T1 sequence (whole entry): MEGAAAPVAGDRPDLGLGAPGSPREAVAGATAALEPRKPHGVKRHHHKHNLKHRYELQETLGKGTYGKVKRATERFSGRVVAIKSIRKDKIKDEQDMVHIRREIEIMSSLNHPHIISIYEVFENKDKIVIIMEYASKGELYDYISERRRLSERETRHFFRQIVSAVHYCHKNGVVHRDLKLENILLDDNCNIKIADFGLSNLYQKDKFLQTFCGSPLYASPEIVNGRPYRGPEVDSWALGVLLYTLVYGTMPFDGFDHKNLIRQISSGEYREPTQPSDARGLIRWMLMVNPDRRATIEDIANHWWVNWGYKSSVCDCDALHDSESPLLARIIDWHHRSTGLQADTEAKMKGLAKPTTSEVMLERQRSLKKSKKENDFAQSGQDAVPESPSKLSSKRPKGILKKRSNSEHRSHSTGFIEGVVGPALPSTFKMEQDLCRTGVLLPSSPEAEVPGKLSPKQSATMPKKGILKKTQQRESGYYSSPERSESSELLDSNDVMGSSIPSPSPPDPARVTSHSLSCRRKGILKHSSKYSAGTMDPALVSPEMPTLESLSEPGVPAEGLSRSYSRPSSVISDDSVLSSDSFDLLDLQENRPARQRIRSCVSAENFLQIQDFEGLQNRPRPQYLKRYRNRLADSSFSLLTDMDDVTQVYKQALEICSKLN
Conditions: at 0.1 µM.

Experiment [3] addresses T1, NUAK family SNF1-like kinase 1 (Homo sapiens). The settings on record: at 1 µM.
In experiment [4] the target is T2, Serine/threonine-protein kinase BRSK1 (Homo sapiens) (UniProt Q8TDC3).
T2 sequence (whole entry): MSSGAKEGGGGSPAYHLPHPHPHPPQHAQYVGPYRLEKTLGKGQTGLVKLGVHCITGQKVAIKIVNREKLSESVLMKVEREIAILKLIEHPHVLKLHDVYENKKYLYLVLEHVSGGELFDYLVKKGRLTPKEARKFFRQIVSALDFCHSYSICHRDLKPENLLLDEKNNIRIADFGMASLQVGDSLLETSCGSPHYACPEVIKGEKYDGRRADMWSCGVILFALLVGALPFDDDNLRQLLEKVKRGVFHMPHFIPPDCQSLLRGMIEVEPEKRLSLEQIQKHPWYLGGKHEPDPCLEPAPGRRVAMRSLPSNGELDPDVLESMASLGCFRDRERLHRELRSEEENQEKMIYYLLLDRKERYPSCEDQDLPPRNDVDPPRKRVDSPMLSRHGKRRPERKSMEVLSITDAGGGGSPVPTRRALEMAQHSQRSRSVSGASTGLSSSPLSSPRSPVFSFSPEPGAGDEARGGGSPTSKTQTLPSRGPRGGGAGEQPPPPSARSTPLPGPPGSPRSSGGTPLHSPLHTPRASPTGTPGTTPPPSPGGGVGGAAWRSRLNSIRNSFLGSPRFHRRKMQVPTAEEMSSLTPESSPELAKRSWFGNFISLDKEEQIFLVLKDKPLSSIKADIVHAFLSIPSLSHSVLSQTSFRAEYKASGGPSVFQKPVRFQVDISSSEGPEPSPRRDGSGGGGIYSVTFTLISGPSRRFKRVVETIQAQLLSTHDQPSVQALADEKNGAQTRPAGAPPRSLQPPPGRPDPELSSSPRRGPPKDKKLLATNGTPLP
Conditions: at 0.1 µM.

For experiment [5], the target named is T2, Serine/threonine-protein kinase BRSK1 (Homo sapiens). Conditions: at 1 µM.
Experiment [6] deals with T3, Serine/threonine-protein kinase BRSK2 (Homo sapiens) (UniProt Q8IWQ3).
T3 sequence (whole entry): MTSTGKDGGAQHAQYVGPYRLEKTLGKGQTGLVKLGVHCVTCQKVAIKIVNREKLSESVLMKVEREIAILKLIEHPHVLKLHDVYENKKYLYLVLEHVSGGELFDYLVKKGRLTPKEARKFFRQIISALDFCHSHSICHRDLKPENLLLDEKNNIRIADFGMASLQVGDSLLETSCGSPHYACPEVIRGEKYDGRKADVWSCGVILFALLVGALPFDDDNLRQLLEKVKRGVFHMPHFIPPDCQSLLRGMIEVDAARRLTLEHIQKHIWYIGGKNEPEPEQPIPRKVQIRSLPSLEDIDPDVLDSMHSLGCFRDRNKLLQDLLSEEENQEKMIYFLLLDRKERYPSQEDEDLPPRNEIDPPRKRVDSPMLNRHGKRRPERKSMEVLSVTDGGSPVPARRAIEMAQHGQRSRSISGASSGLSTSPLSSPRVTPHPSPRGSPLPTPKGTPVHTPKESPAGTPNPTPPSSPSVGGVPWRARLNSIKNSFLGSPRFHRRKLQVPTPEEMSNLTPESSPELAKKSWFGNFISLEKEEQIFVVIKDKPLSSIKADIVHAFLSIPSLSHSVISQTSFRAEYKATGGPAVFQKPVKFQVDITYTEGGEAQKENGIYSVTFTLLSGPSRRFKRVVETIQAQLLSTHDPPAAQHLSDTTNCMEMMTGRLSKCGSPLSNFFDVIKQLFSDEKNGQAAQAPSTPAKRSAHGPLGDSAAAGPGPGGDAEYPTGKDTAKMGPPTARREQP
The settings on record: at 0.1 µM.

Experiment [7] concerns the target T3, Serine/threonine-protein kinase BRSK2 (Homo sapiens). The settings on record: at 1 µM.
Experiment [8] addresses Calcium/calmodulin-dependent protein kinase type 1D (Homo sapiens) (UniProt Q8IU85). The settings on record: at 0.1 µM.
Experiment [9] shares this target. Conditions: at 1 µM.
In experiment [10] the target is Calcium/calmodulin-dependent protein kinase type II subunit alpha (Homo sapiens) (UniProt Q9UQM7). Conditions: at 0.1 µM.
Chain of Calcium/calmodulin-dependent protein kinase type II subunit alpha (Homo sapiens) (Q9UQM7 whole entry): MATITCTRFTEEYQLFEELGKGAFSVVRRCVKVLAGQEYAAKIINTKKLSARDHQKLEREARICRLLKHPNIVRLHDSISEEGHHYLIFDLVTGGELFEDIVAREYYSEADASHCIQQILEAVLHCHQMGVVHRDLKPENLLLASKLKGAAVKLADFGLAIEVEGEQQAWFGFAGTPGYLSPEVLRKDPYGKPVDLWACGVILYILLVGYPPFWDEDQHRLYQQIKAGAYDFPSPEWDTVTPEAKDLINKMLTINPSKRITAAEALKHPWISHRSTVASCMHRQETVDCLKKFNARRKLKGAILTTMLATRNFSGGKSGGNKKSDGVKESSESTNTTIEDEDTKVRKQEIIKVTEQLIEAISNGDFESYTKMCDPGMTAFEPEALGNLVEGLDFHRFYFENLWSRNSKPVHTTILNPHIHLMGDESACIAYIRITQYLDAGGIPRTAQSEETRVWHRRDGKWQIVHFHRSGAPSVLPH
The target is the same in experiment [11]. The settings on record: at 1 µM.
Experiment [12] addresses Calcium/calmodulin-dependent protein kinase type II subunit delta (Homo sapiens) (UniProt Q13557). Conditions: at 0.1 µM.
The target is the same in experiment [13]. Conditions: at 1 µM.
Experiment [14] addresses T4, Calcium/calmodulin-dependent protein kinase type IV (Homo sapiens) (UniProt Q16566).
T4 sequence (whole entry): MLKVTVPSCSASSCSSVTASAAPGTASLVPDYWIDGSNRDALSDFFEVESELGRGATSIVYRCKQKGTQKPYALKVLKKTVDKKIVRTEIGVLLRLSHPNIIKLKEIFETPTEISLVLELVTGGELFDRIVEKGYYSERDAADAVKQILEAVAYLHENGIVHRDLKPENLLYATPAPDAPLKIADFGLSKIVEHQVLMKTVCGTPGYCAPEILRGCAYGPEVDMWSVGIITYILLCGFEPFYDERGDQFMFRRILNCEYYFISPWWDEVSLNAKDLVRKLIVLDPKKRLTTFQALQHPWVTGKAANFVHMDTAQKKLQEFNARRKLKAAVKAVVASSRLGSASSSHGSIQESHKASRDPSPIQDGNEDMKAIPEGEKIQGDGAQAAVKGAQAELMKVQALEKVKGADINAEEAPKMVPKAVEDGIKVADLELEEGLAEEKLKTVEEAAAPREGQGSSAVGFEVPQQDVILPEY
The settings on record: at 0.1 µM.

Experiment [15] has as its target T4, Calcium/calmodulin-dependent protein kinase type IV (Homo sapiens). Conditions: at 1 µM.
In experiment [16] the target is T5, Serine/threonine-protein kinase Chk1 (Homo sapiens) (UniProt O14757).
T5 sequence (whole entry): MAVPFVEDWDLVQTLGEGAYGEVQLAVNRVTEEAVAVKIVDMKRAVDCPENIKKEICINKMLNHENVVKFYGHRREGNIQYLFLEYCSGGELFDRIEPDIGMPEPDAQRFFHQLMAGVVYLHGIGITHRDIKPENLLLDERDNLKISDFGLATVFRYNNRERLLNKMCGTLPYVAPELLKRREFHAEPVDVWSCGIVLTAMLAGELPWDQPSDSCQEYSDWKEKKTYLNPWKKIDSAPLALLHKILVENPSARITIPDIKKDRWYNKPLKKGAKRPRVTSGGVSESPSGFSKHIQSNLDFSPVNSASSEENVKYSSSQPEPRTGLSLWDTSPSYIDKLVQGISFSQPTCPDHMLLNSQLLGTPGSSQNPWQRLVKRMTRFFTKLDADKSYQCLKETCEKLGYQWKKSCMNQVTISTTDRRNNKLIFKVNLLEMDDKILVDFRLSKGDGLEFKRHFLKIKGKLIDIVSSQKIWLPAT
Conditions: at 0.1 µM.

Experiment [17] concerns the target T5, Serine/threonine-protein kinase Chk1 (Homo sapiens). The settings on record: at 1 µM.
Experiment [18] concerns the target Serine/threonine-protein kinase Chk2 (Homo sapiens) (UniProt O96017). The settings on record: at 0.1 µM.
For experiment [19] the target is unchanged. The settings on record: at 1 µM.
The target of experiment [20] is Death-associated protein kinase 1 (Homo sapiens) (UniProt P53355). The settings on record: at 0.1 µM.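 Also: reported figure is the mean inhibition of DAPK1.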
Chain of Death-associated protein kinase 1 (Homo sapiens) (P53355 whole entry, looked up): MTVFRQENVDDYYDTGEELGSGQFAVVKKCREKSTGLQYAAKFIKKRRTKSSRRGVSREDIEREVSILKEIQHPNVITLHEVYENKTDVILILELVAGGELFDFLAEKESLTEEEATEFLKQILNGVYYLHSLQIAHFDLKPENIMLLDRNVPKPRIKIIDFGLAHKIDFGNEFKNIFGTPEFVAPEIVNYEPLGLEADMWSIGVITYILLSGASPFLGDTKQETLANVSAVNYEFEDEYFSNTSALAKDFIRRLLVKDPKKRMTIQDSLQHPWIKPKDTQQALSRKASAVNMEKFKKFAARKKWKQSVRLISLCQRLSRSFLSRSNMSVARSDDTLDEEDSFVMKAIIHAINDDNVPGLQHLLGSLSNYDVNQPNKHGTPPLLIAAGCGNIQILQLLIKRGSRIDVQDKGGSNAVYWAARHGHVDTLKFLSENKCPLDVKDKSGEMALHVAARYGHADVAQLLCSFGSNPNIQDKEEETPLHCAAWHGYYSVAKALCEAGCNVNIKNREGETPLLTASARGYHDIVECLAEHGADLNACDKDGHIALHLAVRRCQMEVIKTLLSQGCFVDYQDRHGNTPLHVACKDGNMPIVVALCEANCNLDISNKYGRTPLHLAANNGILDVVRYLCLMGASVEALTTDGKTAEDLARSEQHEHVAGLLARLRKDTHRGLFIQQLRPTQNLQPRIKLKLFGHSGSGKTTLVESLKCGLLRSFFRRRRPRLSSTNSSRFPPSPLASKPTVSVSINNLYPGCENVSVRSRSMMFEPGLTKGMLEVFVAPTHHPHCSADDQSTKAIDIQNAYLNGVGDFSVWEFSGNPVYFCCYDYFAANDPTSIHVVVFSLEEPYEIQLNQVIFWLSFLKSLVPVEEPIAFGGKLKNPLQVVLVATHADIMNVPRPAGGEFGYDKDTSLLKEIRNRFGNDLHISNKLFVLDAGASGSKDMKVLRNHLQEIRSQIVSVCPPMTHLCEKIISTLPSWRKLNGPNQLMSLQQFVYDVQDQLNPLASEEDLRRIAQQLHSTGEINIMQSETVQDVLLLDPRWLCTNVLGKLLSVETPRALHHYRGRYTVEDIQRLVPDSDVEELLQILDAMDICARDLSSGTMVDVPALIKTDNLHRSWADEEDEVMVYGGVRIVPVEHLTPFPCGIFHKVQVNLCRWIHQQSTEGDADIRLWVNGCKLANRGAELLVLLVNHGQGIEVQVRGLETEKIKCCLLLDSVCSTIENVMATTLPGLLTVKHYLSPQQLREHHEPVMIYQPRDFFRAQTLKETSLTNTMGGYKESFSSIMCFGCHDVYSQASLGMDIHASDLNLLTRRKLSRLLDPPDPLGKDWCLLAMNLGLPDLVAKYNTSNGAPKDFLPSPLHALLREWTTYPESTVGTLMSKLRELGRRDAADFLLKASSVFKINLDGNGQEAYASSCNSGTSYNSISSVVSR

Chain of Calcium/calmodulin-dependent protein kinase type II subunit delta (Homo sapiens) (Q13557 whole entry): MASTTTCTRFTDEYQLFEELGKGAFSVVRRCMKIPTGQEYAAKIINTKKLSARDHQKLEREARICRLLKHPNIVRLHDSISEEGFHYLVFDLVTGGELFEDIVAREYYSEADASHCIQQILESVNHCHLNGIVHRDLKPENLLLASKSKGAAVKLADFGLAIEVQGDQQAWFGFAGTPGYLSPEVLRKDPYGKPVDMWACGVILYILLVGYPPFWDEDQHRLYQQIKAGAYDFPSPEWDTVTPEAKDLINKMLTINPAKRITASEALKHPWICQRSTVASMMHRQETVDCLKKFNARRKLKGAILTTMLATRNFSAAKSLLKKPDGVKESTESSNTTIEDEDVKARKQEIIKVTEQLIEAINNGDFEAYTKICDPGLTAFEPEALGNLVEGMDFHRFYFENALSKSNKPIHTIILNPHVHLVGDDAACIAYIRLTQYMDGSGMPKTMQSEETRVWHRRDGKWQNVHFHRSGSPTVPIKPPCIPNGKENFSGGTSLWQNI
Chain of Calcium/calmodulin-dependent protein kinase type 1D (Homo sapiens) (Q8IU85 whole entry, looked up): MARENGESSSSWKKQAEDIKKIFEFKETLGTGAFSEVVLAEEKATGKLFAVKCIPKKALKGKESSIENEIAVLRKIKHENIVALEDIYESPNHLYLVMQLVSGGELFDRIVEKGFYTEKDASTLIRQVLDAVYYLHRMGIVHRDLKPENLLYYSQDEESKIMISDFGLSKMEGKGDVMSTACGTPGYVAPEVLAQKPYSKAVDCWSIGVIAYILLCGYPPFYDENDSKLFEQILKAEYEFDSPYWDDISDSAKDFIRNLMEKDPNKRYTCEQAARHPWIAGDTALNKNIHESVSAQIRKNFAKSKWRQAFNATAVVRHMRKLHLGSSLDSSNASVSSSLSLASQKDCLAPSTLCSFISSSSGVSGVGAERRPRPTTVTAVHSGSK
Chain of 5'-AMP-activated protein kinase catalytic subunit alpha-2 (Homo sapiens) (P54646 whole entry, looked up): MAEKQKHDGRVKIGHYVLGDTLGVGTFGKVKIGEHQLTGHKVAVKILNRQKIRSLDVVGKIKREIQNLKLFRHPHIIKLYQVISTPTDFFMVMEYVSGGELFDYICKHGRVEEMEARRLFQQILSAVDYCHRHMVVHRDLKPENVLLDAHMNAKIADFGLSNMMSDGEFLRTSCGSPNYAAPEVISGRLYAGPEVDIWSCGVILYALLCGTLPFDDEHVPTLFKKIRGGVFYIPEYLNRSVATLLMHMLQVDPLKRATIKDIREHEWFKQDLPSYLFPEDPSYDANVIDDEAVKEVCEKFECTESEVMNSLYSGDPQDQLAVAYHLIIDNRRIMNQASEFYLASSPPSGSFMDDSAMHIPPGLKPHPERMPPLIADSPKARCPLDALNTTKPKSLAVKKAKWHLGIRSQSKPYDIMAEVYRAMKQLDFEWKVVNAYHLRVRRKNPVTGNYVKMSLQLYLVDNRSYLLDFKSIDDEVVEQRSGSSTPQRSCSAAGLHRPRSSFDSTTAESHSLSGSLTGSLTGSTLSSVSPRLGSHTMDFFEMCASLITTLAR
Chain of Serine/threonine-protein kinase Chk2 (Homo sapiens) (O96017 whole entry): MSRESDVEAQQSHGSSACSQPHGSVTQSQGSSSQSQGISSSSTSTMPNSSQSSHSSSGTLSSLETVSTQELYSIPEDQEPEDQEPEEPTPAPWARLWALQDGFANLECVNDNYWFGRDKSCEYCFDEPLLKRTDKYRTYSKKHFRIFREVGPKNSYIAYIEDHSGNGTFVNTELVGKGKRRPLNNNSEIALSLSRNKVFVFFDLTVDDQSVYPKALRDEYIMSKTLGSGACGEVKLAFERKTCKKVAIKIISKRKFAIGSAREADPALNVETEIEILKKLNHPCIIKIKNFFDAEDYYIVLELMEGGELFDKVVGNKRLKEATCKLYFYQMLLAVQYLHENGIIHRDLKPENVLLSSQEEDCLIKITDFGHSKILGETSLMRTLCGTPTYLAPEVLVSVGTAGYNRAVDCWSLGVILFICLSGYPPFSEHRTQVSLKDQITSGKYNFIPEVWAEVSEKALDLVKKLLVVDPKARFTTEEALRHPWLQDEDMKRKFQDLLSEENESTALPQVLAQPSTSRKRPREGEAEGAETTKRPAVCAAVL

As a reminder, the inhibition is the drop in the measured response relative to a control, in per cent. For the compound `[O-][S+]1CCN(Cc2ccc(-c3ccc4ncnc(Nc5ccc(OCc6cccc(F)c6)c(Cl)c5)c4c3)o2)CC1`, the inhibition in [1] is 5.75%; in experiment [2], 0.9%; in experiment [3], 3.1%; in [4], 1.17%; in [5] it was 3.09%; in experiment [6], 3.06%. Besides, the inhibition in [7] was 4.57%; in experiment [8], 0.83%; in experiment [9] it was 1.18%; in [10], 3.06%; in experiment [11], 0.16%; in [12], 2.62%. Besides, the inhibition in experiment [13] is 3.95%; in experiment [14], 0.28%; in [15], 2.28%; in experiment [16], 7.38%; in [17], 10.6%; in [18], 1.91%. The inhibition in experiment [19] came to 3.16%; in experiment [20], 6.57%.
As for `COc1ccc(-c2cc3c(N)ncnc3o2)cc1`, the inhibition was -2.04% in [1]; 2.2% in [2]; 2.41% in experiment [3]; -0.42% in experiment [4]; -0.34% in [5]; 0.68% in [6]. The inhibition is 1.73% in experiment [7]; 1.05% in experiment [8]; 2.96% in experiment [9]; -1.62% in [10]; -0.48% in [11]; -0.8% in [12]. For the same compound, the inhibition in [13] is -0.85%; in [14], 0.63%; in [15], -1.72%; in experiment [16], 0.13%; in experiment [17], 2.78%; in experiment [18], -1.09%. Also, the figures for the inhibition in experiment [19] and in experiment [20] were 3.25% and -1.84%, respectively.
As for `COc1cccc(-n2ncc3c(N/N=C/c4ccc(F)cc4)ncnc32)c1`, the inhibition in [1] was found to be 3.2%; in experiment [2], 6.48%; in [3], 16.9%; in experiment [4], 1.24%; in experiment [5], 12.1%; in [6], 5.29%. Besides, the inhibition in experiment [7] was 17.8%; in [8] it was -0.29%; in [9], 1.05%; in [10], 3.15%; in experiment [11], 3.26%; in [12], 3.08%. Further, the inhibition in [13] is 3.49%; in experiment [14], -2.69%; in [15], -2.57%; in experiment [16], 2.07%; in [17], 5.65%; in experiment [18], 2.49%. The inhibition in experiment [19] was 3.64%; in [20], 4.6%.
On to `CC1=C(C(=O)Nc2cc(Cl)c3[nH]ncc3c2)C(c2ccc(C(F)(F)F)cc2)CC(=O)N1` (stereo not given), for which the inhibition is 16.3% in experiment [1]; 1.17% in [2]; 5.4% in experiment [3]; 0.02% in experiment [4]; 3.03% in [5]; 1.64% in experiment [6]. In addition, the inhibition was 8.61% in [7]; -0.28% in [8]; 1.73% in experiment [9]; 1.03% in experiment [10]; 1.21% in experiment [11]; 1.82% in [12]. In addition, the inhibition in [13] was 4.42%; in experiment [14], -0.37%; in experiment [15], 0.15%; in experiment [16], 8.32%; in experiment [17] it was 11.4%; in experiment [18] it was 6.46%. For the same compound, the inhibition in experiment [19] was 7.48%; in experiment [20], 9.05%.
`FC(F)(F)c1cccc(-c2nn3ncccc3c2-c2ccnc(Nc3ccc4c(c3)OCCO4)n2)c1`: the inhibition in [1] came to 4.13%; in experiment [2], 1.51%; in experiment [3] it was 5.87%; in experiment [4] it was 3.69%; in experiment [5], 2.81%; in [6], 2.37%. The inhibition in experiment [7] is 2.54%; in experiment [8] it was -0.54%; in experiment [9], 1.75%; in experiment [10], 1.98%; in experiment [11], 2.43%; in experiment [12] it was 1.59%. The inhibition in [13] turned out to be 3.33%; in experiment [14], 0.49%; in [15] it was 0.92%; in experiment [16], 1.89%; in [17], 2.98%; in [18] it was 1.74%. In addition, the values for the inhibition in experiment [19] and in experiment [20] were 3.43% and 2.28%, respectively.
In the case of `CCN1CCC(CC(=O)Nc2n[nH]c3nnc(-c4cccc(F)c4F)cc23)CC1`, the inhibition was 5.17% in experiment [1]; -1.66% in experiment [2]; 1.56% in [3]; -0.52% in experiment [4]; 3.84% in experiment [5]; 2.07% in [6]. Besides, the inhibition in [7] was -0.1%; in experiment [8], 1.6%; in experiment [9] it was -1.42%; in experiment [10], 3.17%; in experiment [11], -0.76%; in experiment [12] it was 2.44%. For the same compound, the inhibition in experiment [13] is 0.77%; in [14], 2.76%; in experiment [15] it was -0.58%; in experiment [16], 1.72%; in [17] it was -1.03%; in [18], 1.92%. In addition, the figures for the inhibition in experiment [19] and in experiment [20] were 0.24% and 3.62%, respectively.

Values taken from ChEMBL document CHEMBL1961873, “Compounds: GSK PKIS; Assays: Nanosyn kinase panel” (2012).
